CRFBP-R2 agonist: CRF-BP/CRF-R2 complex agonism; HEK293 CRF-R2/CRF-BP, calcium dye fluorescence (FLIPR); percent of saturating CRF peptide response; activation, % at 13.2 µM; actives 0.46% (n = 350,000);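 active = activation of at least 50%, plus an integration ratio under a set limit after plate pattern correction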;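 also: plate controls were neutral control wells without compound for no effect and CRF at EC100 for full effect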
CRFBP-R2 block: CRF-BP/CRF-R2 complex antagonism; actives 0.59% (n = 350,000); inhibition, % at 11.8 µM; HEK293 CRF-R2/CRF-BP, CRF-induced calcium fluorescence; AID 588475;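 active = inhibition of the ligand-induced calcium signal above about 50% at the single tested concentration, limit read from the data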
TPT1 inh: inhibitors of Candida albicans tRNA 2'-phosphotransferase TPT1; recombinant caTPT1, FP RNA substrate dephosphorylation; inhibition, % at 5 µM; actives 0.81% (n = 300,000);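 active = inhibition above the mean of all tested compounds plus 3 SD, set per screening campaign, cut at about 24% in these data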;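 also: plate controls were DMSO alone for no effect and ferristatin control at 100 nM for full effect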
IDE act: boosts human insulin-degrading enzyme activity in HEK cells; FAbeta-B cleavage, fluorescence polarization; 0% vehicle, 100% cell-free pure enzyme wells; AID 493087; activation, % at 5.96 µM; actives 0.073% (n = 340,000);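 active = activation above the mean of all tested compounds plus 3 SD, set per screening campaign, cut at about 17% in these data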
Target sequence (P14735 whole entry, looked up): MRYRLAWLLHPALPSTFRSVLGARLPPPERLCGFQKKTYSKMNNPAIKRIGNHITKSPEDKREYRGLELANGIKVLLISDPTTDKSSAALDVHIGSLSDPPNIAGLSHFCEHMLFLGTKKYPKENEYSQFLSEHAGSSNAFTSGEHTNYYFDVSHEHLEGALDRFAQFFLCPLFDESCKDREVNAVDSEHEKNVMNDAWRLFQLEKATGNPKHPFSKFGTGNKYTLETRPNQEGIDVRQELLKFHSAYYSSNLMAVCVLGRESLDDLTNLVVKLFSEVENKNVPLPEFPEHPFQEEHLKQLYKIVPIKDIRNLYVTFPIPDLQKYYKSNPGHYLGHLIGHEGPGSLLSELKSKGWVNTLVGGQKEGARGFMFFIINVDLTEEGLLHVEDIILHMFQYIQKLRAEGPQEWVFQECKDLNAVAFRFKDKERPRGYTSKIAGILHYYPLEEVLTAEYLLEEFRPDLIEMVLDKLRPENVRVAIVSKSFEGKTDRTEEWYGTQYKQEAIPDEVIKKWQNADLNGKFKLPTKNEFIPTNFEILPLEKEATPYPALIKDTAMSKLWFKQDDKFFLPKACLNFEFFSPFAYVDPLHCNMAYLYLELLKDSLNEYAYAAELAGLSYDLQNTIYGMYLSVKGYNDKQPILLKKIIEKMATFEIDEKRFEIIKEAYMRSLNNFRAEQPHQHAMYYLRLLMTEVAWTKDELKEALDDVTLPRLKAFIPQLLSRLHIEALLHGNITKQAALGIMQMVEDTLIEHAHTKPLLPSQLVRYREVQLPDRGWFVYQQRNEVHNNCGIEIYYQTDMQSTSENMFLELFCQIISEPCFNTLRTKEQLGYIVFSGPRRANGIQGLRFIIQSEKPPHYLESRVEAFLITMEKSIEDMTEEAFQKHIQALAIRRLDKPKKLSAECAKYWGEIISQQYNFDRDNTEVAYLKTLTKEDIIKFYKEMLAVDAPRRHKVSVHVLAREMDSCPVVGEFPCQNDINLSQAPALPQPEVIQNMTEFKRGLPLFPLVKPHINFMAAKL
Myeloid diff 2: promotes myeloid progenitor differentiation | ER-HoxA9 myeloid progenitors, lysozyme-GFP differentiation, flow cytometry | calls only at 10 µM | actives 1% (n = 360,000);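 active = normalized GFP-positive differentiation at or above the plate's own cutoff, the solvent-only control mean plus 3 SD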;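 also: cells exposed to compound for four days before flow analysis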
IDE inh: inhibitors of human insulin-degrading enzyme in cells; AID 434962; HEK cells, FAbetaB cleavage, fluorescence polarization; inhibition, % at 5.59 µM; P14735; actives 0.41% (n = 320,000);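 active = percent inhibition above the average of all tested compounds plus 3 SD, set per screening campaign, cut at about 16% in these data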;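 also: IDE supplied by intact live HEK cells; FP after avidin binding of uncleaved biotin substrate so inhibition keeps polarization high; 0% = DMSO wells and 100% = 60 µM reference IDE inhibitor Ii1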
* hit, by the source's call. An excerpt weighted towards active compounds, which were near 2.6% of everything screened.

Screening Nc1c(/C=C2/C=CC(=O)C(O)=C2)c(=O)nc2sc(CC(=O)N3CCCC3)nn12 returned CRFBP-R2 agonist 0, CRFBP-R2 block 4, TPT1 inh 5, IDE act -12, Myeloid diff 2 inactive and IDE inh 3.
`Cc1ccc(-n2c(SCC(=O)c3c(N)n(C)c(=O)n(C)c3=O)nc3sc4c(c3c2=O)CCCC4)c(C)c1` gave CRFBP-R2 agonist 2, CRFBP-R2 block -8, TPT1 inh 1, IDE act -4, Myeloid diff 2 active and IDE inh 8.
`CCn1c(=O)c(C(=O)NCc2ccccc2Cl)c(O)c2ccccc21` gave CRFBP-R2 agonist 6, CRFBP-R2 block -22, IDE act 1 and Myeloid diff 2 inactive.
For COC(=O)C(C(=O)OC)c1ncccc1[N+](=O)[O-] the results were CRFBP-R2 agonist 0, CRFBP-R2 block 4, TPT1 inh -5, IDE act 18*, Myeloid diff 2 inactive and IDE inh -3.
Cc1ccc(S(=O)(=O)N(CC(=O)Nc2ccc(Cl)cc2)C(=O)N2CCN(C)CC2)cc1 was read as CRFBP-R2 agonist 0, CRFBP-R2 block 1, IDE act -1 and Myeloid diff 2 inactive.
For COc1ccc(NC(=O)CN(C)C(=O)c2cc(CN3C(=O)c4ccccc4C3=O)ccc2OC)cc1 the results were CRFBP-R2 agonist -1, CRFBP-R2 block 0, TPT1 inh 0, IDE act 1, Myeloid diff 2 inactive and IDE inh 2.
For Cc1c(N2C(=O)/C(=C3/C(=O)N(C)c4ccccc43)SC2=S)c(=O)n(-c2ccccc2)n1C the results were CRFBP-R2 agonist -3, CRFBP-R2 block 9, TPT1 inh 1, IDE act 3, Myeloid diff 2 inactive and IDE inh -2.
`c1ccc(NN(Cc2ccncc2)c2ccccc2)cc1` gave CRFBP-R2 agonist -1, CRFBP-R2 block -9 and Myeloid diff 2 inactive.
`Cc1nn(-c2ccccc2)c(N2CCCC2)c1/C=N/NC(=O)c1cc2ccccc2cc1O` gave CRFBP-R2 agonist 12, CRFBP-R2 block -23, TPT1 inh 4, IDE act -2, Myeloid diff 2 inactive and IDE inh 0.
`C[n+]1c(-c2ccccc2)cc2c(=Cc3ccccc3)c3ccccc3n21` gave CRFBP-R2 agonist 11, CRFBP-R2 block -54, IDE act 2 and Myeloid diff 2 inconclusive.
`O=C(C(c1ccccc1)c1ccccc1)N1CC[C@@]2(O)CCCC[C@H]2C1` gave CRFBP-R2 agonist -1, CRFBP-R2 block -10, TPT1 inh 0, IDE act 5, Myeloid diff 2 inactive and IDE inh 0.
CC1CCCN(CC(=O)Nc2ccc(S(=O)(=O)N3CCCC3)cc2)C1 (centres undefined) was read as CRFBP-R2 agonist 1, CRFBP-R2 block -1, TPT1 inh 0, IDE act 4, Myeloid diff 2 active and IDE inh 1.
CSc1ccc(/C=C(/NC(=O)c2ccccc2)C(=O)NCCN2CCOCC2)cc1 was read as CRFBP-R2 agonist 0, CRFBP-R2 block 2, TPT1 inh -4, IDE act -1, Myeloid diff 2 inactive and IDE inh -6.
Screening O=C(CN1C(=O)COc2ccc(S(=O)(=O)N3CCCC3)cc21)NCc1ccccn1 returned CRFBP-R2 agonist -1, CRFBP-R2 block 7, TPT1 inh -2, IDE act 19*, Myeloid diff 2 inactive and IDE inh 1.
`COc1ccc(N2CCN(CCCNC(=O)CN3CCN(Cc4ccccc4C)C3=O)CC2)cc1` gave CRFBP-R2 agonist 6, CRFBP-R2 block 56*, TPT1 inh -4, IDE act -2, Myeloid diff 2 inactive and IDE inh 0.
Oc1ccccc1C=NCCN1CCN(CCN=Cc2ccccc2O)C1c1ccccc1O (centres undefined) was read as CRFBP-R2 agonist -5, CRFBP-R2 block 66*, IDE act 7 and Myeloid diff 2 inactive.
CCCCOC1CC(c2ccc(OCc3ccc(OC)cc3)c(OC)c2)N(C)O1 (centres undefined) was read as CRFBP-R2 agonist -3, CRFBP-R2 block 89*, TPT1 inh 2, IDE act 6, Myeloid diff 2 inactive and IDE inh 3.
For CC(C)CN1CCN(Cc2cccc3nccnc23)CC1CCO (centres undefined) the results were CRFBP-R2 agonist 0, CRFBP-R2 block 74*, TPT1 inh -1, IDE act -4, Myeloid diff 2 inactive and IDE inh 2.

From PubChem BioAssay
